tested on: PXR homodimer (NR concentration 270 nM); assay: PBM binding z-score (relative to random genomic background probes); higher = stronger binding; sequences stand for … in GC…GCGATTGACAGCGTAGAATGAAGG
Procedure, shortened: (§1)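 Each nuclear receptor dimer, without ligand, was incubated for 1 h on custom Agilent 4×180K protein-binding microarrays. Binding was detected with antibodies against each partner (one per run), and scanned fluorescence was regression-normalized. The binding z-scores are referenced to random human genomic background probes.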

Point of comparison: CCTGGTAGGTCAATGGTCAGCTAAAGCAGCTCGC, PBM binding z-score 0.146. Against it:
- TATACAGGGTCAAAGGCCCGAGTACGAATGTCGA — lower, 0.0932
- TCTTGTAGCTCAAGCAGGTTAAGAAAGCCTGAGT — lower, -0.596
- TCTTGTGGATCAAAGGTTAAGAAAGCCGAAGCCT — lower, -0.205
- TCTTGTAGTTCAAGCAGGTTAAGAAAGCCTGAGT — higher, 1.78
- CCTACTGGGCCAAAGGTCACTGATTCCAATGCTC — higher, 1.1
- TCTGCAAGGTCAACGATGGTCAGCTAATCTGCTA — higher, 0.31
- GCAGACAGGTGAAACGAAGGTAACTCAGGGTGGC — lower, -0.595
- ATCGAAAGCTCGAAGGTGAGTATACCCACCCGAA — lower, -0.343
- CATACAGGGTCAGCAAGGCCAGAGTAGGGACGGC — higher, 0.241
- TCATATCGGTAAAGGTGAAAGTCGAACGATATGA — lower, -0.566
- CCTTACGGGTCACTGACAGGCTATAGCATTTGGA — lower, -0.147
- GTACCAAGCTGAATAGGTCGTTGATGAGTAGGCG — lower, -0.471
- CGTCCAAGGTGAGCAGGTCAGTGAAAGCGACGTG — lower, -0.516
- TCATATAGGTAAACGTGAAAGTCGAACGATATGA — higher, 0.576
- TCGAGTGGGTTAGTCGGGGCATTCAGCCAACATA — higher, 0.241
- AGAATGAGGTTGTTAAGATCAGGGAATTGCGGTC — higher, 0.179
- CTCGAAAGGTCGGTTAAGGTGAGTATACGGATAA — higher, 0.341
- CGTAGTTGGTCAAGGTCACACACGCTATAGGTAC — higher, 1.11
- CCTGCTAGGTCAATGGTGAGCTAAAGCAGCTCGC — lower, -0.961
- CCTTACGTGTCAAGGTTATAGCACGGGTGGTACG — higher, 0.776
- CAAACTAGGTCAAGAGGTCAAAGTCCGCTTCCCG — higher, 2.86
- TAGCCTTGGTCAGATCGGGCCAGTATACGCTATA — lower, -0.538
- CCAGACAGGTGAAAGGGAACTCAGTCTGGTACGC — lower, -0.23
- TCGAGTAGGTTACCAATGGGGCAGTCAGCTTTCT — lower, -1.34
- TCTCGTAGATCAGCAGGTTAAGAAAGCTGGCCAA — lower, -0.361
- CGTCCAAGGCCAGAGAGGTCAGTGAATGCCGAGT — higher, 3.64
- CCAGACAGGTGCGAAGGTAACTCAGCCTCGATTA — lower, -0.385
- CCTATTGGGCCAAAAAGGTCATTGATGCCGATAA — higher, 2.45
- CGTCCAAGGTCAAGGTCATTGAAAGAGACTCGAA — higher, 2.42
- ATCTCTAGGTAAAGATAGTTAAGTGAATGCAAAT — lower, 0.0795
- TCGTGTAGATCAAAGGTTAAGAAAGCCGAAGCCT — lower, -0.215
- ACAGACAGATGATGAAGGTAACTCAGGCTATCAT — higher, 0.468
- AGAATGAGGGCAATGAGTTGATAGCACGGGTGGC — higher, 5.25
- CCTACTGGGCCACGAAAGGTCATTTATTCAGTGA — higher, 2.29
- ACTTACGGGTCAACGAGGTTATAGAACGCGTATA — higher, 2.8
- TAGCCTAGGTCATTCAGGGGCCAGTATAGAAAGC — lower, -0.0401
- GCTTACGGGTCAAAGGTTATAGCTTGAATAGAAT — lower, 0.119
- CGAACTAGGTCATGGACAGTGAATCTCCGCACGC — lower, -0.279
- CAAACTAGGTCAAAGGTCTAAGTCGAGCCAACCA — lower, 0.0192

tested on: RARa:RXR (NR concentration 270 nM, RXRa partner concentration 90 nM); assay: as above
Procedure, shortened: as §1

Point of comparison: TCGAGTGGGTTAGTCGGGGCATTCAGCCAACATA, PBM binding z-score 0.255. Against it:
- TATACAGGGTCAAAGGCCCGAGTACGAATGTCGA — higher, 4.41
- TCTTGTAGCTCAAGCAGGTTAAGAAAGCCTGAGT — lower, -0.128
- TCTTGTGGATCAAAGGTTAAGAAAGCCGAAGCCT — higher, 2.8
- TCTTGTAGTTCAAGCAGGTTAAGAAAGCCTGAGT — higher, 1.59
- CCTACTGGGCCAAAGGTCACTGATTCCAATGCTC — higher, 6.62
- TCTGCAAGGTCAACGATGGTCAGCTAATCTGCTA — higher, 4.65
- GCAGACAGGTGAAACGAAGGTAACTCAGGGTGGC — higher, 0.681
- ATCGAAAGCTCGAAGGTGAGTATACCCACCCGAA — lower, -0.558
- CATACAGGGTCAGCAAGGCCAGAGTAGGGACGGC — higher, 3.24
- TCATATCGGTAAAGGTGAAAGTCGAACGATATGA — higher, 1.62
- CCTTACGGGTCACTGACAGGCTATAGCATTTGGA — higher, 3.69
- GTACCAAGCTGAATAGGTCGTTGATGAGTAGGCG — lower, 0.235
- CCTGGTAGGTCAATGGTCAGCTAAAGCAGCTCGC — higher, 2.11
- CGTCCAAGGTGAGCAGGTCAGTGAAAGCGACGTG — higher, 0.783
- TCATATAGGTAAACGTGAAAGTCGAACGATATGA — higher, 0.437
- AGAATGAGGTTGTTAAGATCAGGGAATTGCGGTC — lower, 0.0989
- CTCGAAAGGTCGGTTAAGGTGAGTATACGGATAA — higher, 1.97
- CGTAGTTGGTCAAGGTCACACACGCTATAGGTAC — higher, 4.18
- CCTGCTAGGTCAATGGTGAGCTAAAGCAGCTCGC — higher, 1.09
- CCTTACGTGTCAAGGTTATAGCACGGGTGGTACG — higher, 1.16
- CAAACTAGGTCAAGAGGTCAAAGTCCGCTTCCCG — higher, 7.83
- TAGCCTTGGTCAGATCGGGCCAGTATACGCTATA — lower, -0.611
- CCAGACAGGTGAAAGGGAACTCAGTCTGGTACGC — lower, 0.13
- TCGAGTAGGTTACCAATGGGGCAGTCAGCTTTCT — lower, 0.0626
- TCTCGTAGATCAGCAGGTTAAGAAAGCTGGCCAA — higher, 0.521
- CGTCCAAGGCCAGAGAGGTCAGTGAATGCCGAGT — higher, 2.39
- CCAGACAGGTGCGAAGGTAACTCAGCCTCGATTA — lower, -0.323
- CCTATTGGGCCAAAAAGGTCATTGATGCCGATAA — higher, 4.98
- CGTCCAAGGTCAAGGTCATTGAAAGAGACTCGAA — higher, 5.73
- ATCTCTAGGTAAAGATAGTTAAGTGAATGCAAAT — lower, -0.0694
- TCGTGTAGATCAAAGGTTAAGAAAGCCGAAGCCT — higher, 2.68
- ACAGACAGATGATGAAGGTAACTCAGGCTATCAT — lower, 0.101
- AGAATGAGGGCAATGAGTTGATAGCACGGGTGGC — higher, 0.357
- CCTACTGGGCCACGAAAGGTCATTTATTCAGTGA — higher, 4.64
- ACTTACGGGTCAACGAGGTTATAGAACGCGTATA — higher, 4.99
- TAGCCTAGGTCATTCAGGGGCCAGTATAGAAAGC — higher, 2.74
- GCTTACGGGTCAAAGGTTATAGCTTGAATAGAAT — higher, 7.89
- CGAACTAGGTCATGGACAGTGAATCTCCGCACGC — higher, 2.43
- CAAACTAGGTCAAAGGTCTAAGTCGAGCCAACCA — higher, 4.84

From the supplement of paper PMC6555819
